Assay [1] is described as follows: E. coli DRC41 culture turbidity changes, primary screen, E. coli filamentation inducer project, strain DRC41, OD650, 48 h (AID 1152).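 Note: E. coli MC1000 strain DRC41 lacking acrAB efflux pump and sulA.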 To be noted: E. coli DRC41 (acrAB sulA), higher = more signal, called active from +8 up or from −8 down.
Assay [2] in a line: small-molecule binders of probe aLefty1, primary screen, biochemical, small-molecule microarray, 635/667 nm fluorescence (AID 1153).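 Note: score merges spot fluorescence with signal-to-noise ratio from the scanned slide images.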 The following applies: higher = more signal.
Assay [3] can be described thus: PSAC antagonists in infected red cells, primary screen, cell-based, P. falciparum Indochina, OD700, 1 h (AID 1154). The following applies: P. falciparum Indochina infected RBC osmotic lysis, higher = more signal, called active from +8 up or from −8 down.
Assay [4] in a line: PSAC antagonists in infected red cells, primary screen, cell-based, P. falciparum Indochina, OD700, 2 h (AID 1155).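 Note: lysis reports solute entry through the parasite surface anion channel PSAC; channel blockers reduce lysis of infected cells.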 To be noted: P. falciparum Indochina infected erythrocytes, osmotic lysis OD700; higher = more signal, called active from +8 up or from −8 down.
Assay [5] in a line: osmotic lysis modulators in infected erythrocytes, primary screen, PSAC antagonist project, cell-based, P. falciparum Indochina, OD700, 3 h (AID 1156). The following applies: higher = more signal, called active from +8 up or from −8 down.
Assay [6] is described as follows: PSAC antagonists in infected red cells, primary screen, cell-based, P. falciparum Indochina, OD700, 18 h (AID 1157). The following applies: P. falciparum Indochina infected erythrocytes, osmotic lysis OD700, 18 h; higher = more signal, called active from +8 up or from −8 down.
Assay [7] is described as follows: modulators of S6 phosphorylation in cells, primary screen, cell-based, A549, cytoblot, luminescence, serum-stimulated (AID 1158).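 Note: serum-stimulated A549 lung adenocarcinoma cells; signal is phosphorylated S6 detected by cytoblot immunostaining with HRP secondary.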 The following applies: A549 phospho-S6 cytoblot, 5 h, higher = more signal.
The target in assay [8] is NADPH oxidase 2 (Homo sapiens) (UniProt P04839). The experiment in a line: NOX2-dependent H2O2 signal modulators, primary screen, NOX inhibitor project, cell-based, HEK293-NOX2, PMA-stimulated, Amplex Red fluorescence (AID 1159). Note: test concentration not given here. To be noted: 45 min, higher = more signal, called active from +8 up or from −8 down.
NADPH oxidase 2 (Homo sapiens), sequence (P04839 whole entry, looked up): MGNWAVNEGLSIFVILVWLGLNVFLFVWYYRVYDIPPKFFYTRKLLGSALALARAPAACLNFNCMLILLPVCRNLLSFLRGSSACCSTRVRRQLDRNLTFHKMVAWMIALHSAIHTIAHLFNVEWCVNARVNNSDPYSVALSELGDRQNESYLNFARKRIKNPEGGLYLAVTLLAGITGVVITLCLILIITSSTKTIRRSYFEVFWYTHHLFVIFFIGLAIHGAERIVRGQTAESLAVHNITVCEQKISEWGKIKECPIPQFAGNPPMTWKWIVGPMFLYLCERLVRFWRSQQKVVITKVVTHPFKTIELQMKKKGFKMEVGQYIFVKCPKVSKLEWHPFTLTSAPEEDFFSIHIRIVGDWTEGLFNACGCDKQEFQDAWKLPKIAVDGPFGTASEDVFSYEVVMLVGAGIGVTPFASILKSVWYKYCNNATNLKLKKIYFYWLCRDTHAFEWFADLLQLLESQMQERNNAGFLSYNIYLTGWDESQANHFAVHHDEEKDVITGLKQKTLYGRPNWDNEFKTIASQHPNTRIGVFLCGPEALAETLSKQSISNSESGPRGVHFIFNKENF
In assay [9] the target is NADPH oxidase 4 (Homo sapiens) (UniProt Q9NPH5). The experiment in a line: NOX4-dependent H2O2 signal modulators, primary screen, NOX inhibitor project, cell-based, HEK293-NOX4, tetracycline-induced, Amplex Red fluorescence (AID 1160). To be noted: 45 min, higher = more signal, called active from +8 up or from −8 down.
NADPH oxidase 4 (Homo sapiens), sequence (Q9NPH5 whole entry, looked up): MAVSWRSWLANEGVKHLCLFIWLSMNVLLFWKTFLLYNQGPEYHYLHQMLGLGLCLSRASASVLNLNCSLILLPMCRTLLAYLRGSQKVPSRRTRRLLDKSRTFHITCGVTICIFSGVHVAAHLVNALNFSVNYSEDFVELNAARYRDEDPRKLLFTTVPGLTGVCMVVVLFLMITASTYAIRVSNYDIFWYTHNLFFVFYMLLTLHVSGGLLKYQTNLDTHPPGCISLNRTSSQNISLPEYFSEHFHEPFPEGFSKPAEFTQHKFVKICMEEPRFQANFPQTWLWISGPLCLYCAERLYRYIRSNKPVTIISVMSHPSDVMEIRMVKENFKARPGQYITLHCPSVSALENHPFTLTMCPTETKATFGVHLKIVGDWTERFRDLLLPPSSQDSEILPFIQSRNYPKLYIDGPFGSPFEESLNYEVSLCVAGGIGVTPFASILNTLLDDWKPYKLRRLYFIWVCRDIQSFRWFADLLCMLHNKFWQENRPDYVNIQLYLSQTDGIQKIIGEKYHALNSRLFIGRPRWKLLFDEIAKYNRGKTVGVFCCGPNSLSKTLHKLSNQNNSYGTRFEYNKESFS
Assay [10] has as its target NADPH oxidase 5 (Homo sapiens) (UniProt Q96PH1). The experiment in a line: NOX5-dependent H2O2 signal modulators, primary screen, NOX inhibitor project, cell-based, HEK293-NOX5, Amplex Red fluorescence (AID 1161). To be noted: HEK293-NOX5, ionomycin, 45 min, higher = more signal.
Assay [11] is described as follows: A549 cell viability effects, profiling panel, calcein-AM fluorescence, 48 h, basal (AID 1162). Note: test concentration not given here. To be noted: higher = more signal.
The nature of assay [12]: adipocyte viability effects, profiling panel, cell-based, 3T3-L1 adipocytes, calcein-AM fluorescence, 48 h, basal (AID 1163). Note: test concentration not given here. To be noted: 3T3-L1 adipocytes viability, higher = more signal.
A short description of assay [13]: HepG2 cell viability effects, profiling panel, calcein-AM fluorescence, 48 h, basal (AID 1164). Note: test concentration not given here. The following applies: higher = more signal.
Assay [14] in a line: MM1S cell viability effects, profiling panel, calcein-AM fluorescence, 48 h, basal (AID 1165).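 Note: viability of MM1S multiple myeloma cells under basal unstimulated conditions; test concentration not given here.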 The following applies: higher = more signal.
Assay [15] can be described thus: basal RPMI8226 viability, no added stimulus, profiling panel, cell-based, calcein-AM fluorescence, 48 h, PK04 Diversity Set (AID 1166).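 Note: cells grown under basal conditions without added stimulus; test concentration not given here.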 To be noted: RPMI8226 myeloma viability, higher = more signal.
Assay [16] in a line: basal HepG2 mitochondrial membrane potential changes, profiling panel, cell-based, JC-1 fluorescence, 24 h, 100 nL compound (AID 1167). Note: test concentration not given here. To be noted: higher = more signal.
Assay [17] in a line: basal 3T3-L1 adipocyte mitochondrial potential changes, profiling panel, cell-based, JC-1 fluorescence, 3T3-L1 adipocytes, 24 h, 100 nL compound (AID 1168). Note: test concentration not given here. To be noted: JC-1 mitochondrial fluorescence, higher = more signal, called active from +8 up or from −8 down.
Assay [18] is described as follows: basal RPMI8226 mitochondrial membrane potential changes, profiling panel, cell-based, JC-1 fluorescence, 24 h, 100 nL compound (AID 1169). Note: test concentration not given here. To be noted: RPMI8226 myeloma, JC-1 mitochondrial potential fluorescence, higher = more signal.
Assay [19] can be described thus: basal MM1S mitochondrial membrane potential changes, profiling panel, cell-based, JC-1 fluorescence, 24 h, 100 nL compound (AID 1170). Note: test concentration not given here. The following applies: higher = more signal.
Assay [20] is described as follows: A549 lung cancer cell viability effects, profiling panel, resazurin fluorescence, 24 h, PK04 Diversity Set (AID 1171). Note: test concentration not given here. To be noted: higher = more signal, called active from +8 up or from −8 down. Background: Resazurin is reduced to fluorescent resorufin, in cell work by metabolically active cells.

Active and inactive are the calls of the source.

NADPH oxidase 5 (Homo sapiens), sequence (Q96PH1 whole entry, looked up): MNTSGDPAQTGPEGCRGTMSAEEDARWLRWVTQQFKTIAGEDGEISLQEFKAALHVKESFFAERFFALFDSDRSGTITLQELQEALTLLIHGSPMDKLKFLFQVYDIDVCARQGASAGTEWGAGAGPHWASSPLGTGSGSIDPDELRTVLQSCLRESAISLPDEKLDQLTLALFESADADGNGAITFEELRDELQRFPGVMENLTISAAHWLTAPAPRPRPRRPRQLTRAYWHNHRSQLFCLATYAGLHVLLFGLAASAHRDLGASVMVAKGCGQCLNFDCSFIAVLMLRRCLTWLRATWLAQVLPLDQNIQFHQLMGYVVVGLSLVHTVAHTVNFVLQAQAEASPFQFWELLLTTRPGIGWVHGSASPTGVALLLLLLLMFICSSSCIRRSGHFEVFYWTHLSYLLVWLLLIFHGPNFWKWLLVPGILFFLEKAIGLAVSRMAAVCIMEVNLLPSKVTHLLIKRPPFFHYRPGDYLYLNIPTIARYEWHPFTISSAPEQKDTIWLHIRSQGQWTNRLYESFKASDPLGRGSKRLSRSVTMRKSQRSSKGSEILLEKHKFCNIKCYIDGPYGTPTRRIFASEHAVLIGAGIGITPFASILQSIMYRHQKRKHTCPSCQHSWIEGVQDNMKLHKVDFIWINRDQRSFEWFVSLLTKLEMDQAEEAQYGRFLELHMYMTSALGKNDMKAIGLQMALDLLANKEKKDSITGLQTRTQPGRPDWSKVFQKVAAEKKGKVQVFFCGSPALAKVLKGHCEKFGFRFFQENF

For `CO[C@@H]1COC(=O)CC=C[C@@H](C)[C@@H]2C=C[C@H](O)[C@@H](COC(=O)CC=C[C@H]1C)O2`, the z-score in [1] was 0.988 (inactive); in assay [3] it was 0.872 (inactive); in [4] it was -0.28 (inactive); in assay [5], 0.178 (inactive); in assay [6], -0.213 (inactive); in assay [7] it was 1.2. Moreover, the z-score in assay [8] is 0.262 (inactive); in assay [9], 1.18 (inactive); in [10], 0.589; in assay [11], 1.26; in [12], 0.392; in assay [13] it was 0.764. In addition, the z-score is 0.425 in assay [14]; 0.448 in assay [15]; 0.598 in [16]; 0.967 (inactive) in assay [17]; -0.31 in assay [18]; 0.658 in assay [19]. In addition, the z-score in assay [20] is 0.0324 (inactive). The compound further returned a composite z-score in assay [2] of -0.0984.

In the case of `COC(=O)CC=C[C@@H](C)[C@@H](C=NO[C@@H](C)c1cc(-c2c(C)cc(C)cc2C)no1)NS(=O)(=O)c1ccc(C)cc1`, the z-score in assay [1] is -0.466 (inactive); in [3], 1.34 (inactive); in assay [4] it was -0.745 (inactive); in assay [5] it was 0.971 (inactive); in assay [6] it was -1.89 (inactive); in assay [7], 1.13. Further, the z-score in [8] was -0.868 (inactive); in assay [9] it was -0.115 (inactive); in assay [10], -1.47; in [11], -0.985; in assay [12], 0.885; in assay [13] it was -0.145. The z-score is 0.236 in assay [14]; -1.75 in assay [15]; -0.189 in [16]; -1.08 (inactive) in assay [17]; 0.634 in [18]; -0.147 in [19]. Further, the z-score in assay [20] was 0.298 (inactive). The composite z-score in assay [2] came to 0.0437.

For `COC(=O)[C@@H]1CC[C@H](C)[C@@H](c2ccc(C)cc2)N1C(=O)c1ccc(C=NO[C@H](C)c2cn([C@@H]3COC[C@H]3O)nn2)cc1`, the z-score is 0.153 (inactive) in [1]; 22.6 (active) in [3]; 3.19 (inactive) in assay [4]; 0.615 (inactive) in [5]; 1.52 (inactive) in assay [6]; -0.477 in assay [7]. For the same compound, the z-score in assay [8] was -0.166 (inactive); in assay [9], 0.124 (inactive); in assay [10], 0.196; in assay [11], 0.278; in assay [12] it was -1.16; in assay [13], -0.482. Also, the z-score is 0.673 in assay [14]; -0.486 in assay [15]; -1.12 in assay [16]; -0.579 (inactive) in assay [17]; -0.916 in [18]; -0.985 in assay [19]. Besides, the z-score in assay [20] was 0.339 (inactive). Besides, in [2], the composite z-score was found to be 0.109.

Consider `C[C@@H]1C=CCC(=O)OC[C@H]2O[C@@H](C=C[C@@H]2O)[C@H](C)C=CCC(=O)OC1`, for which the z-score in assay [1] is 0.625 (inactive); in assay [3], 0.119 (inactive); in assay [4] it was -1.48 (inactive); in assay [5] it was -0.71 (inactive); in [6], -2.02 (inactive); in [7] it was 1.61. Moreover, the z-score in assay [8] was -0.601 (inactive); in [9], 0.346 (inactive); in assay [10] it was 0.58; in [11], 0.164; in assay [12] it was -0.0309; in assay [13], 1.37. Also, the z-score was 0.35 in assay [14]; 0.72 in [15]; 0.909 in assay [16]; 1.27 (inactive) in assay [17]; -0.0914 in [18]; 1.21 in assay [19]. The z-score in assay [20] is -0.976 (inactive). The compound further displayed a composite z-score in assay [2] of -0.106.

With `CO[C@H]1COC(=O)CC=C[C@@H](C)[C@H](NS(=O)(=O)c2ccc(C)cc2)COC(=O)CCC[C@@H]1C`, the z-score is -0.643 (inactive) in assay [1]; -0.669 (inactive) in assay [3]; -1.56 (inactive) in assay [4]; -0.883 (inactive) in assay [5]; -1.62 (inactive) in assay [6]; -0.56 in [7]. Further, the z-score is -0.255 (inactive) in [8]; 0.987 (inactive) in assay [9]; 0.428 in assay [10]; 0.379 in assay [11]; 1.15 in assay [12]; -0.179 in assay [13]. The z-score in assay [14] was 0.339; in assay [15], 0.229; in assay [16], -0.3; in assay [17] it was -0.134 (inactive); in assay [18], 0.112; in assay [19], -0.58. The z-score in [20] was 0.478 (inactive). In addition, the composite z-score in assay [2] was -0.062.

Turning to `O=C1[C@H]2[C@H]3[C@H](O)[C@H](O)CC(=NOCc4ccccc4)[C@@H]3CC[C@H]2C(=O)N1C[C@@H]1CCCO1`, the z-score in assay [1] is 0.516 (inactive); in assay [3], -0.132 (inactive); in [4], 0.141 (inactive); in [5], -0.335 (inactive); in assay [6], 0.305 (inactive); in assay [7], -0.0701. The z-score was 0.434 (inactive) in [8]; 0.531 (inactive) in [9]; 0.102 in assay [10]; -0.0287 in assay [11]; -0.444 in assay [12]; -0.581 in assay [13]. Also, the z-score is 0.229 in assay [14]; -0.812 in assay [15]; -1.01 in assay [16]; 0.577 (inactive) in assay [17]; -0.944 in assay [18]; -0.28 in assay [19]. In assay [20], the z-score was 0.232 (inactive). Besides, in assay [2], the composite z-score is -0.28.

With `COc1ccc(O[C@H]2C=C[C@@H](c3ccccc3)O[C@@H]2COC(=O)CCC(C)=NO[C@@H]2O[C@H](COC(C)=O)[C@@H](OC(C)=O)[C@H](OC(C)=O)[C@H]2OC(C)=O)cc1`, the z-score in assay [1] was 0.37 (inactive); in assay [3], 1.73 (inactive); in [4] it was 0.583 (inactive); in [5], 1.1 (inactive); in assay [6], 0.539 (inactive); in assay [7], -1.01. The z-score was 1.08 (inactive) in [8]; 1.75 (inactive) in [9]; 0.222 in [10]; -0.502 in assay [11]; 0.0711 in [12]; -0.574 in [13]. The z-score in assay [14] is -0.794; in [15] it was -0.433; in assay [16], -1.05; in assay [17], -0.882 (inactive); in [18], 0.722; in assay [19], -0.375. Further, the z-score in assay [20] is 0.363 (inactive). Further, the composite z-score in assay [2] was -0.019.

Regarding `C=C(C)C(=O)OCC1CN2[C@@H](CC[C@@H](C)[C@@H]2c2ccc(Br)cc2)C(=O)O1` (stereo not given in full), the z-score in [1] is -0.949 (inactive); in assay [3], 3.23 (inactive); in assay [4] it was 0.672 (inactive); in [5] it was 0.189 (inactive); in assay [6] it was 0.491 (inactive); in assay [7] it was -0.48. Moreover, the z-score in [8] is -0.0685 (inactive); in assay [9] it was -0.149 (inactive); in assay [10] it was -0.475; in assay [11] it was -0.0348; in assay [12], -0.518; in assay [13], -0.442. Moreover, the z-score in assay [14] was 0.151; in assay [15], 0.0247; in [16] it was 0.684; in assay [17], -0.614 (inactive); in assay [18] it was -0.863; in [19] it was 0.169. The z-score in assay [20] was 0.789 (inactive). In assay [2], this compound returned a composite z-score of 0.183.

As for `COC(=O)CC=C[C@@H](C)[C@@H]1C=C[C@H](O)[C@@H](CO)O1`, the z-score in [1] is 0.372 (inactive); in [3], 0.0339 (inactive); in assay [4] it was 0.447 (inactive); in assay [5], -0.27 (inactive); in assay [6], -0.0707 (inactive); in [7], 0.338. Also, the z-score in assay [8] is 0.418 (inactive); in [9] it was -0.23 (inactive); in assay [10] it was 0.576; in assay [11], -0.864; in [12], -1.02; in assay [13], -0.008. The z-score was 0.667 in assay [14]; -0.932 in assay [15]; 0.295 in assay [16]; -0.875 (inactive) in assay [17]; -0.229 in [18]; -0.433 in assay [19]. In addition, the z-score in assay [20] was -0.554 (inactive). The compound also came in with a composite z-score in [2] of -0.472.

(Values after PubChem BioAssay.)
